Measurements from PubChem BioAssay AID1421 (Emory University Molecular Libraries Screening Center, 2008).
The whole screen tested about 1,300 compounds, of which about 140 (11%) were called active. The rule behind the calls is not given here. These entries were drawn from the full list. Results with a measured potency or affinity are listed apart.

biological target: Prostaglandin E2 receptor EP2 subtype (Homo sapiens) (UniProt P43116); assay: compounds shifting PGE2 potency at EP2 – cell-based, human EP2, PGE2 EC50 shift, dose response (AID 1421); settings: EP2-expressing cells, PGE2 EC50 shift by compound; at 20 µM
Sequence (P43116 whole entry, looked up): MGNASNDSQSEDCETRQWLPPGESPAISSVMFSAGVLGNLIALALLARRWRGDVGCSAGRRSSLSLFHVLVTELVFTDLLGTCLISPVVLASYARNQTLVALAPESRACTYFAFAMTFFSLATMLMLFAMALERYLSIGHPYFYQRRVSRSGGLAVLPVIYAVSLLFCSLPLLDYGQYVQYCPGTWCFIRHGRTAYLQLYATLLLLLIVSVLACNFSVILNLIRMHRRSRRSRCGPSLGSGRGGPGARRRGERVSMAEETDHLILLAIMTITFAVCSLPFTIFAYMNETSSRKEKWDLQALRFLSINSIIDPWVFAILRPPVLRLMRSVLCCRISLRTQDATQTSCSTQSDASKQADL

PGE2 EC50 with compound, inactive:
CCOc1ccccc1NC(=O)c1ccccc1-c1nc(-c2ccccc2)no1 0.4 nM
Cc1onc(-c2ccccc2Cl)c1-c1nc(-c2ccncc2)no1 0.49 nM
Cc1nn2c(N3CCN(C(=O)c4ccco4)CC3)cc(C(C)(C)C)nc2c1-c1ccccc1 1.08 nM
Cc1ccc(NCc2n[nH]c(=S)n2Cc2ccccc2)cc1Cl 0.64 nM
O=C(O)/C=C/c1ccccc1Oc1ccc(Cl)cc1Cl 1.45 nM
COc1cc2c(cc1OC)-c1cc(Nc3ccc4c(c3)OCCO4)nc(=O)n1CC2 0.72 nM
COc1ccc(OC)c(/C=C/C(=O)N2CCCc3ccccc32)c1 0.28 nM
C=C(C)Cn1c(C)cc(C)c(S(=O)(=O)c2ccc(C)cc2)c1=O 0.32 nM
COC(=O)c1c(NC(=O)CSc2nnc(-c3ccco3)n2Cc2ccccc2)sc(C)c1C 0.82 nM
CCc1cc2cc3c(cc2nc1SCC(=O)OC(C)C)OCO3 0.14 nM
CCOC(=O)C1CCN(c2c(C(=O)c3ccccc3)cnc3ccc(CC)cc23)CC1 0.81 nM
O=c1[nH]c2ccc(Cl)cc2c(-c2ccccc2)c1N1CCN(c2ccccn2)CC1 0.62 nM
O=c1[nH]c2ccc(Br)cc2c(-c2ccccc2)c1N1CCOCC1 0.39 nM
CCOC(=O)C1CCN(c2c(C(=O)c3ccccc3)cnc3ccc(Cl)cc23)CC1 0.39 nM
O=C(Nc1cccc2cccnc12)c1ccc(Br)o1 0.36 nM
CCOP(=O)(OCC)c1nc(/C=C/c2ccccc2)oc1NCc1ccccc1 0.52 nM
CC1CCCN(C(=O)CSc2cnc3ccccc3n2)C1 (stereo not given) 1.42 nM
COCC(=O)Nc1sc2c(c1C(=O)OC)CCC(C)C2 (stereo not given) 0.38 nM
CCOC(=O)c1c(N)sc2c1CCC(CC)C2 (stereo not given) 0.46 nM
CCn1nnnc1SCC(=O)Nc1cccc(C)n1 1.23 nM
COc1cccc(C2=NN(C(=O)c3cccs3)C(O)(C(F)(F)F)C2)c1 (stereo not given) 0.25 nM
S=C(Nc1ccccc1Cl)N(Cc1ccccc1)Cc1ccccn1 0.41 nM
CN(C)c1nccc(N(Cc2ccccc2)Cc2ccccc2)c1C#N 0.29 nM
Cc1ccc(C(C)C)c(OCCn2c(=O)oc3ccccc32)c1 0.33 nM
CC(C)(C)C1CCc2onc(C(=O)Nc3cccnc3)c2C1 (stereo not given) 0.4 nM
c1ccc(C2Nc3ccccc3Oc3ccccc32)cc1 (stereo not given) 0.21 nM
O=C(NCCC1=CCCCC1)c1cccc2c1C(=O)N(C1CCCCC1)C2 1.89 nM
Cc1ccc(S(=O)(=O)N2c3ccccc3OCC2C(C)(C)C)cc1 (stereo not given) 0.14 nM
Cc1ccc2c(c1)N(S(=O)(=O)c1ccc(F)cc1)C(C(C)(C)C)CO2 (stereo not given) 0.45 nM
CCC(=O)N(CC)c1nc(-c2cc(OC)ccc2OC)cs1 0.24 nM
CCCOP(=O)(OCCC)c1nc(-c2ccccc2)oc1NCc1ccccc1 0.15 nM
CCOc1ccc(OCC)c(NC(=O)CN2CCN(c3cccc(C)c3)CC2)c1 0.86 nM
O=C(O)c1cc(C(=O)O)cc(N2C(=O)c3ccccc3C2=O)c1 0.39 nM
O=c1c2ccccc2c(-c2ccccc2)nn1Cc1c(Cl)cccc1Cl 0.41 nM
O=C1CCCc2ccccc2N1Cc1c(Cl)cccc1Cl 0.64 nM
CN(Cc1cccs1)c1nc(-c2cccnc2)nc2ccccc12 0.64 nM
CC(C)CCn1c(Oc2ccc(Cl)cc2)nc2c1c(=O)n(C)c(=O)n2C 0.31 nM
O=c1c2ccccc2c2ccccc2c(=O)n1Cc1ccco1 0.45 nM
CCCCn1c(C)cc(C)c(S(=O)(=O)c2ccccc2C)c1=O 0.31 nM
CC(C)CCn1c(O)c(N=NC(=O)c2ccco2)c2ccccc21 0.33 nM
CCCN(CCC)C(C)C(=O)NCC1(c2ccccc2)CCCC1 (stereo not given) 0.23 nM
CCSc1nc2ccccc2n1Cc1ccccc1F 0.31 nM
CC1CCN(C(C)C(=O)Nc2ccccc2-c2ccccc2)CC1 (stereo not given) 0.26 nM
Cc1ccc(S(=O)(=O)NCC(=O)OCN2C(=O)c3ccccc3C2=O)cc1 2.7 nM
Cc1ccc(S(=O)(=O)c2ccc(Oc3cccc(C)c3)cc2)cc1 0.66 nM
COc1ccc(OCC(=O)NC(=S)Nc2ccc3c4c(cccc24)CC3)cc1 11.2 nM
Cc1cnn(-c2nc(-c3ccccc3)cc(-c3ccccc3)n2)c1 0.56 nM
COc1ccc(-c2cc(C(F)(F)F)n3nc(C(=O)N(C)Cc4ccccc4)cc3n2)cc1OC 0.42 nM
CN(C)c1nc(N2CCOCC2)nc(N(c2ccccc2)c2ccccc2)n1 0.59 nM
c1ccc(Nc2nc(N3CCNCC3)nc(N3CCOCC3)n2)cc1 0.98 nM
COc1ccc(-c2cc(C(F)(F)F)nc(NC3CCCC3)n2)cc1OC 0.54 nM
COc1ccc(C2=Nn3c(nnc3-c3ccccc3)SC2)cc1OC 0.88 nM
CC(=O)c1sc2nc(-c3ccc(C)cc3)c3c(c2c1N)CCCC3 0.52 nM
O=C(/C(=C/O)N=Nc1ccccc1)c1cccs1 2.24 nM
COCCOC(=O)c1c(C)oc2ccc(OCc3ccccc3)cc12 0.53 nM
c1ccc(Oc2nc3ccccc3n3cccc23)cc1 0.38 nM
Cc1cc(C)c2c(n1)sc1c(=O)n(Cc3ccccc3Cl)nnc12 0.29 nM
O=C1c2ccccc2OC2(C=Cc3ccccc3O2)N1Cc1ccccc1 (stereo not given) 0.27 nM
Clc1ccc(-c2nn3c(-c4ccccc4)nnc3s2)cc1 1.36 nM
CCCCOC(=O)Sc1nc2ccccc2o1 2.08 nM
COc1ccc(C(=O)NCCCN2CCOCC2)cc1OC 0.55 nM
COc1ccc(-c2cc(C(F)(F)F)nc(NCc3ccco3)n2)cc1OC 0.48 nM
CC(=O)Oc1c2c(c3c(c1CC=C(C)C)O[C@]14C(=C[C@@H]5CC1C(C)(C)OC4(C/C=C(\C)C(=O)O)C5=O)C3=O)OC(C)(CCC=C(C)C)C=C2 (stereo not given in full) 7.31 nM
O=c1cc(N2CCCCC2)c(-c2ccccc2)nn1Cc1c(Cl)cccc1Cl 1.07 nM
O=c1cc2c(nn1Cc1c(Cl)cccc1Cl)-c1ccccc1CC2 0.74 nM
Cc1ccc(Oc2nc(-c3ccccc3)ncc2S(C)(=O)=O)cc1 0.58 nM
O=C(O)c1ccc(CNCc2cccc(Cl)c2Cl)cc1 1.05 nM
CCOC(=O)C1=CN(CC2CCCO2)C=C(C(=O)OCC)C1c1ccccc1C(F)(F)F (stereo not given) 0.31 nM
C=CCC1(C)C(=O)N(c2ccccc2)c2ccccc21 (stereo not given) 0.38 nM
Brc1cccc(-c2nnc(SCc3ccon3)n2-c2ccccc2)c1 0.48 nM
COc1ccc(Oc2cc(C(F)(F)F)nc(N(C)C)n2)cc1 0.6 nM
Cc1cc(C)n(-c2nc(C)nc3c2cnn3-c2ccccc2)n1 0.41 nM
COC(=O)c1ccc(-c2ccco2)n1Cc1cccc(C)c1 0.17 nM
Cc1nn(Cc2c(Cl)cccc2Cl)c(C)c1C(=O)NCc1ccc(C)n1C 0.76 nM
O=C(CSc1nc2cc(Cl)ccc2s1)N1CCCc2ccccc21 0.24 nM
C/C(=N\N=C(c1ccccc1)c1ccccc1)c1ccco1 0.47 nM
CCOc1ccccc1NC(=O)c1c(Br)cnn1C 0.79 nM
CCOc1ccccc1Cn1c(=O)oc2ccc(C)cc21 0.36 nM
CCOC(=O)c1ccccc1NC1c2ccccc2C(=O)N1c1cc(C)ccn1 (stereo not given) 0.34 nM
O=C(CSc1ncnc2c1oc1ccccc12)Nc1cccc(F)c1 2.94 nM
COc1cccc(/C=N/c2oc(-c3ccccc3)cc2C#N)c1O 8.67 nM
COc1ccc(Nc2nc(-c3cc4cccc(OC)c4oc3=O)cs2)cc1 0.92 nM
O=C(CSc1nnc(COc2ccccc2)n1-c1ccccc1)c1ccccc1 0.74 nM
Cc1cc(C)cc(OC2CCCCC2NS(=O)(=O)c2ccccc2)c1 (stereo not given) 0.48 nM
C=CCOc1ccccc1CNc1ccccc1C 0.32 nM
COc1ccccc1C(=O)NC(=S)Nc1cc(C(=O)O)ccc1C 0.34 nM
Cc1cc(SCC(=O)NCCC2=CCCCC2)nc2ccccc12 0.21 nM
CCCc1cc(=O)n2[nH]c(NCc3cccs3)nc2n1 0.94 nM
N#CN=C1SCCS1 0.67 nM
CSc1ncnc2sc(C)c(C)c12 0.56 nM
C=CCSc1ncnc2sc(C)c(C)c12 0.85 nM
CC(C)c1ccc2c(c1)CCC1C(C)(C(N)=O)CCCC21C (stereo not given) 0.38 nM
Cn1c(/C=C/N(Cc2ccccc2)c2ccccc2)c([N+](=O)[O-])c(=O)n(C)c1=O 0.45 nM
CCN(CC)CCN1C(=O)c2cccc3cc(N)cc(c23)C1=O 0.76 nM
Brc1ccccc1Cn1c(-c2cscn2)nc2ccccc21 0.39 nM
